Key:
Assay in all cases: PBM binding z-score (relative to random genomic background probes); higher = stronger binding; sequences stand for … in GC…GCGATTGACAGCGTAGAATGAAGG
[1] = system: FXR:RXRa (NR concentration 270 nM, RXRa partner concentration 90 nM)
How it was run: (§1)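 For binding z-scores, the reference was random background probes on custom Agilent 4×180K protein-binding microarrays. These arrays were incubated 1 h with ligand-free nuclear receptor dimers in PBS pH 7.4, 2% milk, 0.02% Triton X-100, 1 mM DTT, 0.2 mg/mL BSA and 0.4 mg/ml salmon testes DNA. Fluorescence was scanned after antibody detection of each partner (one per run) and regression-normalized.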

[2] = system: LXRa:RXRa (NR concentration 270 nM, RXRa partner concentration 90 nM)
How it was run: as §1

[3] = system: LXRa homodimer (NR concentration 270 nM)
How it was run: as §1

[4] = system: LXRb:RXRa (NR concentration 270 nM, RXRa partner concentration 90 nM)
How it was run: as §1

[5] = system: LXRb homodimer (NR concentration 270 nM)
How it was run: as §1

[6] = system: PPARa:RXRa (NR concentration 270 nM, RXRa partner concentration 90 nM)
How it was run: as §1

[7] = system: PPARg:RXRa (NR concentration 180 nM, RXRa partner concentration 90 nM)
How it was run: as §1

[8] = system: PPARg:RXRa 270nM:90nM, anti-RXR (NR concentration 270 nM, RXRa partner concentration 90 nM)
How it was run: as §1

[9] = system: PPARg:RXRa 30nM:10nM, anti-RXR (NR concentration 30 nM, RXRa partner concentration 10 nM)
How it was run: as §1

[10] = system: PPARg:RXRa 90nM:30nM, anti-RXR (NR concentration 90 nM, RXRa partner concentration 30 nM)
How it was run: as §1

Sequence | PBM binding z-score [1] | PBM binding z-score [2] | PBM binding z-score [3] | PBM binding z-score [4] | PBM binding z-score [5] | PBM binding z-score [6] | PBM binding z-score [7] | PBM binding z-score [8] | PBM binding z-score [9] | PBM binding z-score [10]
AGAATGAGGTTATACGTAGTTCAGGGAAGAAAGT | 2.23 | 3.06 | 0.289 | 1.93 | -0.31 | 3.55 | 1.85 | 2.29 | 0.654 | 1.49
TCTTGTAGATCAAGCAGGTGAAGAAAGCCTGAGT | 0.239 | 0.182 | -0.332 | -0.145 | -0.467 | 0.527 | -0.404 | 1.19 | 2.61 | 2.07
CCTAGCAGGCCAGGGTCACTCCAGCATTTCGCTT | 1.55 | 1.25 | -0.465 | 1.65 | -0.731 | 2.73 | 0.332 | 1.25 | -0.559 | 0.667
TCTTGTAGATCATCAGGAGGTTAAGAAAGATCGA | 0.0818 | 1.07 | -0.0921 | 0.94 | -0.422 | 1.1 | -0.109 | 1.34 | 2.4 | 1.84
CCTACTGGGCCACGAAAGGTCATTGGTTCAGTGA | 3.88 | 5.26 | 5.57 | 4.37 | 0.215 | 4.79 | 4.66 | 4.86 | 2.43 | 4.48
TCTCCGAGGACACGAAGGTCAGAGCTTTCCAGAG | 1.91 | 0.842 | 0.15 | 0.919 | -0.353 | 2.09 | 0.489 | 1.61 | 2.34 | 2
ATCTCTAGGTAAAGATAGTTAAGTGAATGCAAAT | -0.0331 | 0.0561 | -0.0773 | 0.142 | 0.643 | -0.0582 | 0.771 | 0.421 | 0.415 | 0.236
CTCGTAAGGTCGGTTGAGGTGAGTATACGGATAA | 2.14 | 1.03 | -0.261 | 0.701 | -0.404 | 1.46 | 0.0124 | 0.578 | -0.175 | 0.326
CATACAGCGTCAGCTAGGCCAGAGTAGGGACGGC | -0.554 | -0.839 | -0.547 | -1.42 | -0.647 | -1.05 | 0.332 | -0.936 | -0.344 | -0.884
ACAGACAGGTGAGTGGAGGTAACTCAGCTGGACG | 0.578 | 0.206 | -0.47 | -0.13 | -0.275 | 0.431 | 0.557 | -0.0456 | -0.0591 | 0.000165
CCTAGTTGGTCAGGCGGTCACACACCGGATATGA | 0.554 | 0.309 | 0.525 | 0.155 | 0.122 | 0.32 | 0.706 | 0.973 | -0.186 | 0.129
GCTGCTAGGTCAACTGATGTTCAGCTAAAGCTCG | 4.01 | 2.78 | 0.062 | 1.95 | 0.048 | 3.71 | 2.89 | 3.07 | 0.613 | 1.86
ATCGAAAGGTCGAGGTGAGTAGAGAGAAAGGGAA | 4.27 | 3.47 | 0.0492 | 2.46 | 0.462 | 4.49 | 3.29 | 3.59 | 1.45 | 2.36
TAGCCTAGGTAATTCAGGGGCCAGTATAGAAAGC | -0.449 | -0.444 | -0.517 | -0.109 | -0.53 | -0.0424 | 0.145 | -0.169 | -0.327 | -0.103
TCTATTAGTTGATTAGGGCAAACGAAACAGCGGA | 0.336 | 0.43 | 0.307 | 0.724 | 0.369 | 0.691 | 0.317 | 1.62 | 3.24 | 2.29
CGAACGAGGACATGAGTTGATAGCAAATGCCGAT | 0.0885 | -0.189 | -0.104 | -0.698 | -0.657 | -0.417 | 0.982 | 0.127 | 0.435 | 0.242
TCTAGTTTGTCAAAGGTCACACACTCGAAATGCG | 6 | 5.79 | 5.08 | 5.68 | 2 | 6.11 | 8.39 | 8.19 | 7.6 | 8.39
TCATACAGGTGAAGGTAACTCAGGTACGCAGTCG | 1.02 | 2.17 | 0.186 | 1.18 | 0.221 | 1.68 | 1.3 | 2.39 | 3.72 | 3.04
AATAGTTGGTCAGCTGAGGTCACACACAATTCGG | 3.52 | 3.25 | 3.1 | 3.57 | 1.05 | 3.81 | 2.21 | 2.14 | 0.525 | 1.25
TCATATAGGTAAAAGGTGACAGTCGGTGTGGTAA | 1.88 | 1.46 | -0.178 | 1.61 | 0.00468 | 5.19 | 9.43 | 8.82 | 8.45 | 9.66
CCTAGCAGGCCAGGGTCCCTCAAGCATTTCGCTT | -0.373 | -0.567 | -0.782 | -0.712 | -1.31 | -0.381 | -0.884 | -0.699 | -1.41 | -0.959
CCTTACTGGTCAAGGTTATAGCACGGGTGGTACG | 0.733 | 0.968 | 0.49 | 0.767 | 0.339 | 1.43 | 0.792 | 1.03 | 0.301 | 0.959
TCATATAGGTAAAAGGTGATAGTCGGTGTGGTAA | 1.41 | 1.28 | 0.217 | 1.35 | 0.351 | 4.6 | 8.06 | 7.95 | 8.2 | 8.56
